Experimental data as given in PubChem BioAssay (EPA / NIEHS).
Inconclusive results are not listed. The source made the active and inactive calls. How the source made its calls, unless noted: active means hit-call score of the fitted dose curve at least 0.9, where 1 is the maximum; inactive means score below 0.9.

Key:
[1] = ATG_TCF_b_cat_CIS: Attagene CIS-FACTORIAL HepG2 Assay for human T-Cell-Factor with beta-catenin (TCF/b-cat) (AID 2282965); conditions: HepG2 TCF/beta-catenin cis-reporter transcription, actives raise or lower the signal
Outline: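 Cells of the HepG2 line carry transiently transfected reporter units whose promoters respond to endogenous factors. Twenty-four hours post-dosing, reporter mRNA induction is measured by fluorescent RT-PCR and capillary electrophoresis, with DMSO as baseline.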

[2] = ATG_TAL_CIS: Attagene CIS-FACTORIAL HepG2 Assay for human TAL Basal Promoter (AID 2282966); conditions: HepG2 Attagene cis-factorial TAL promoter reporter; actives raise or lower the signal;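 further: background control endpoint measuring basal TAL promoter reporter mRNA not a specific factor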
Outline: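 HepG2, transient MRTU transfection, 24 h compound exposure; RNA → oligo(dT) RT → PCR → 6-FAM primer extension → HpaI digest → CE fluorescence. Bidirectional curve fit vs DMSO. Background-control readout.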

[3] = ATG_TGFb_CIS: Attagene CIS-FACTORIAL HepG2 Assay for human Transforming Growth Factor (TGF) (AID 2282967); conditions: HepG2 Attagene CIS TGFb reporter, mRNA transcription; actives raise or lower the signal
Outline: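 Multiplexed cis-reporter HepG2 system, 24 h treatment; mRNA induction read by fluorescence after RT-PCR and CE; DMSO negative control, bidirectional curve fitting.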

[4] = ATG_VDRE_CIS: Attagene CIS-FACTORIAL HepG2 Assay for human Vitamin D Receptor Element (VDRE) (AID 2282968); conditions: HepG2 VDRE cis-reporter transcription, actives raise or lower the signal
Outline: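 Transient MRTU transfection of HepG2, 24 h compound exposure. Readout: reporter transcripts via RT-PCR and capillary electrophoresis, fluorescence. Bidirectional fit vs DMSO.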

[5] = biological target: X-box-binding protein 1 (Homo sapiens) (UniProt P17861); experiment: ATG_Xbp1_CIS: Attagene CIS-FACTORIAL HepG2 Assay for human X-box Binding Protein 1 (XBP1) (AID 2282972); conditions: HepG2 XBP1 cis-element reporter, Attagene multiplex; actives raise or lower the signal
Chain of X-box-binding protein 1 (Homo sapiens) (P17861 whole entry, looked up): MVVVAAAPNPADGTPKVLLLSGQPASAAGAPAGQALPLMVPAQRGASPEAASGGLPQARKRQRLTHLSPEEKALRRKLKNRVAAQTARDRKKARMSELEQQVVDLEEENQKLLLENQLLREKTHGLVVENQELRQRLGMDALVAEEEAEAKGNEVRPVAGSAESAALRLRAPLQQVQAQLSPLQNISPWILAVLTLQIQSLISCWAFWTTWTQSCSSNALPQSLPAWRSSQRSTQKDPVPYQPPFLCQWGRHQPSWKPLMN
Outline: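 Human hepatoma HepG2, cis-element reporter system, 24 h treatment; mRNA quantified by RT-PCR/CE fluorescence; fit relative to DMSO.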

[6] = biological target: Glucocorticoid receptor (Homo sapiens) (UniProt P04150); experiment: ATG_GR_TRANS: Attagene TRANS-FACTORIAL HepG2 Assay for human Glucocorticoid Receptor (GR) (AID 2282978; active means hit-call score of the fitted dose curve at least 0.9, where 1 is the maximum;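 further: activators score as hits since higher reporter transcript over DMSO is fitted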); conditions: HepG2 Attagene TRANS GR reporter, mRNA transcription
Chain of Glucocorticoid receptor (Homo sapiens) (P04150 whole entry, looked up): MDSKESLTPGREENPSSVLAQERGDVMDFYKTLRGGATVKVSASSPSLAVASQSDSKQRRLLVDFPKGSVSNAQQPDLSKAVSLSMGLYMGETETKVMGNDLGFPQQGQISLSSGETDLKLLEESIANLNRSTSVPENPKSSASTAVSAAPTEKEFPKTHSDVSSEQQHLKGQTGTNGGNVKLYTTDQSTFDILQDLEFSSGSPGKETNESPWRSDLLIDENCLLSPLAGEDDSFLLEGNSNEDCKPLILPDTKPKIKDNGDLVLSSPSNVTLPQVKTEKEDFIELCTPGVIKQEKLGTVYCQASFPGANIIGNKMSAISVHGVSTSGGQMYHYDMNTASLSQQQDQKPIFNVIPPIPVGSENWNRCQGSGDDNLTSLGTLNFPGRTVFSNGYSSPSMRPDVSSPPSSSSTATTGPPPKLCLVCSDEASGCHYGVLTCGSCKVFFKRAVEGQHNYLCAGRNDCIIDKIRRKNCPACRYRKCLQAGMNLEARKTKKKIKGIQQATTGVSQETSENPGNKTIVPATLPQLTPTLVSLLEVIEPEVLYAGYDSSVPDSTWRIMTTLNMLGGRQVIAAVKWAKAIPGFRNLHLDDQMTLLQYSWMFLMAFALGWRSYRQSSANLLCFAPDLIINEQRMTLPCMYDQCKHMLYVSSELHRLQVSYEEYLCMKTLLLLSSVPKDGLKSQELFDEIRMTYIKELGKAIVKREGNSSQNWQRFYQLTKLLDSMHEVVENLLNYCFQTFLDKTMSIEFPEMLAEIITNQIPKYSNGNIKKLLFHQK
Outline: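 Multiplexed TRANS reporter system, HepG2; 24 h exposure; RNA → oligo(dT) RT → reporter-specific PCR → 6-FAM primer extension → HpaI cut → CE fluorescence. Gain-of-signal vs DMSO.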

[7] = biological target: Bile acid receptor (Homo sapiens) (UniProt Q96RI1); experiment: ATG_FXR_TRANS: Attagene TRANS-FACTORIAL HepG2 Assay for Farnesoid X Receptor (FXR) (AID 2282979; active means hit-call score of the fitted dose curve at least 0.9, where 1 is the maximum;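 further: hits raise reporter mRNA above DMSO so AC50 marks FXR activation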); conditions: HepG2 Attagene TRANS FXR-GAL4 reporter transcription
Chain of Bile acid receptor (Homo sapiens) (Q96RI1 whole entry, looked up, the tested form may be a part): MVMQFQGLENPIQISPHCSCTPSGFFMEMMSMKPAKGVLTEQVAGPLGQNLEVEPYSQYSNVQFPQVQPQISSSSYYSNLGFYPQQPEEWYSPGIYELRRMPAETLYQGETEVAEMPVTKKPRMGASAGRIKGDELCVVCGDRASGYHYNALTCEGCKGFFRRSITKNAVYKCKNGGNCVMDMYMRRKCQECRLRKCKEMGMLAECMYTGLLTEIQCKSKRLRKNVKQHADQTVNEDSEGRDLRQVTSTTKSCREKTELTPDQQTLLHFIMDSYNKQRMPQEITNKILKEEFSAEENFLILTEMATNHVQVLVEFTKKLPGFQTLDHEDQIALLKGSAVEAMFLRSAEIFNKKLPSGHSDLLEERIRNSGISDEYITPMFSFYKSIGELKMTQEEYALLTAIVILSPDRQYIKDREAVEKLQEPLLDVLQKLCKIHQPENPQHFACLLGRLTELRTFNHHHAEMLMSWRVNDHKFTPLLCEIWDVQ
Outline: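 Read-out: fluorescent reporter transcripts quantified by capillary electrophoresis after RT-PCR of total RNA. Source cells were HepG2 transiently carrying chimeric NR-GAL4 plus GAL4-UAS reporter units, dosed 24 h. Activity fitted upward relative to DMSO baseline.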

[8] = biological target: Oxysterols receptor LXR-alpha (Homo sapiens) (UniProt Q13133); experiment: ATG_LXRa_TRANS: Attagene TRANS-FACTORIAL HepG2 Assay for human Liver X Receptor alpha (LXRa) (AID 2282980; active means hit-call score of the fitted dose curve at least 0.9, where 1 is the maximum); conditions: HepG2 Attagene TRANS reporter, LXRa transactivation
Chain of Oxysterols receptor LXR-alpha (Homo sapiens) (Q13133 whole entry, looked up, the tested form may be a part): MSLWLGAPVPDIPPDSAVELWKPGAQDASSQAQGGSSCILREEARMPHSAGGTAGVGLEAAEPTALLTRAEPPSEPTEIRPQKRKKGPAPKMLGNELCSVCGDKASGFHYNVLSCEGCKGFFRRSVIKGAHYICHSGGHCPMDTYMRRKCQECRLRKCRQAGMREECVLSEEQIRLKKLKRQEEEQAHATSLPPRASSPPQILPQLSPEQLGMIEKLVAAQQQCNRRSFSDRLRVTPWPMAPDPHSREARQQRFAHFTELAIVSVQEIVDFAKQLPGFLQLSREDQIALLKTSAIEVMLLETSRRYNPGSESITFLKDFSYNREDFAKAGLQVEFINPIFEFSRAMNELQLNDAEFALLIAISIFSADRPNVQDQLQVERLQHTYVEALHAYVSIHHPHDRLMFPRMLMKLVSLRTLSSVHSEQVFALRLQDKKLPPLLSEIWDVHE
Outline: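 Read-out: reporter transcript levels by RT-PCR plus capillary electrophoresis, fluorescence intensity. Transiently transfected HepG2, exogenous NR-GAL4 chimera, GAL4-UAS reporters; 24 h compound exposure. Activity = increase over DMSO negative control.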

[9] = biological target: Oxysterols receptor LXR-beta (Homo sapiens) (UniProt P55055); experiment: ATG_LXRb_TRANS: Attagene TRANS-FACTORIAL HepG2 Assay for human Liver X Receptor beta (LXRb) (AID 2282981; active means hit-call score of the fitted dose curve at least 0.9, where 1 is the maximum); conditions: HepG2 Attagene TRANS GAL4-LXRb reporter, mRNA
Chain of Oxysterols receptor LXR-beta (Homo sapiens) (P55055 whole entry, looked up, the tested form may be a part): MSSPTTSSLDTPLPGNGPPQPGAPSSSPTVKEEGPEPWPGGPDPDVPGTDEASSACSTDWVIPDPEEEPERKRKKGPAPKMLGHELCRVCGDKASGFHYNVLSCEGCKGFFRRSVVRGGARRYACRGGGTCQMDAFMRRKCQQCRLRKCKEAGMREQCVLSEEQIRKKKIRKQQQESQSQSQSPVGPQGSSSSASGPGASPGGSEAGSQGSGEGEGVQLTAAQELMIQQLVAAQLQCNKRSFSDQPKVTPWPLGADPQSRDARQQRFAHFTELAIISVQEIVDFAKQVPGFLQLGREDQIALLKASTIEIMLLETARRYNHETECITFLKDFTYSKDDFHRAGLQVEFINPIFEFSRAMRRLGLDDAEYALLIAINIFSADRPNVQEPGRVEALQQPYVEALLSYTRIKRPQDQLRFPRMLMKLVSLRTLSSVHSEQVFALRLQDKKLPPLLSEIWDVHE
Outline: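 Readout: fluorescent reporter mRNA fragments resolved by capillary electrophoresis after RT-PCR. System: transiently transfected human HepG2, exogenous LXRb-Gal4 chimera driving GAL4-UAS reporter, 24 h dosing. Activity fitted upward against DMSO baseline.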

[10] = ATG_M_06_TRANS: Attagene TRANS-FACTORIAL HepG2 Assay for M06 Transcription Factor (Internal Marker) (AID 2282983; active means hit-call score of the fitted dose curve at least 0.9, where 1 is the maximum); conditions: HepG2 Attagene TRANS M06 internal marker reporter
Outline: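 Read-out: fluorescent reporter cDNA fragments resolved by capillary electrophoresis after RT-PCR and HpaI cut. Source cells were HepG2 carrying transfected multi-reporter GAL4 constructs, dosed 24 h. Increase over DMSO control analysed.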

[11] = biological target: Transcriptional activator Myb (Homo sapiens) (UniProt P10242); experiment: ATG_Myb_CIS: Attagene CIS-FACTORIAL HepG2 Assay for human Myeloblastosis (Myb) Proto-Oncogene Transcription Factor (AID 2282986); conditions: HepG2 Attagene CIS-FACTORIAL Myb reporter transcription; actives raise or lower the signal
Chain of Transcriptional activator Myb (Homo sapiens) (P10242 whole entry, looked up): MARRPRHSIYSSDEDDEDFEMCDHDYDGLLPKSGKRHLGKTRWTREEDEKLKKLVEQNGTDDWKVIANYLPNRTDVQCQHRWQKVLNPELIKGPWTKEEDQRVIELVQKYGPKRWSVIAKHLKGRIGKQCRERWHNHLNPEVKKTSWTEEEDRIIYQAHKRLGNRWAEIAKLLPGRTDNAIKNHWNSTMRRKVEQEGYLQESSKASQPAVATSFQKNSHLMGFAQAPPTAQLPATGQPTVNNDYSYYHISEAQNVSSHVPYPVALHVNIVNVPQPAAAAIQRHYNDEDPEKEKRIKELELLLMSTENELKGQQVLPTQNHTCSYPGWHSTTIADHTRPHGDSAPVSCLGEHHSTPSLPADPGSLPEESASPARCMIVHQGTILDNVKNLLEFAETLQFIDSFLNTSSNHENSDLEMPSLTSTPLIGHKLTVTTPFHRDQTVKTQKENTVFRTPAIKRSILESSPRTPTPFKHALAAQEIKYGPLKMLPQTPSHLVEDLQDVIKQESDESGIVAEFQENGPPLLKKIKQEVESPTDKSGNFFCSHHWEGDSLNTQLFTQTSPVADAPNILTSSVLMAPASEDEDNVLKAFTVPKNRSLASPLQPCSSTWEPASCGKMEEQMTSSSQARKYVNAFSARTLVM
Outline: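 Endogenous transcription factor activity at a Myb-responsive cis element is reported in human liver HepG2 cells after 24 h chemical treatment. Reporter mRNA is detected by RT-PCR and capillary electrophoresis fluorescence, with DMSO as baseline.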

[12] = ATG_GAL4_TRANS: Attagene TRANS-FACTORIAL HepG2 Assay for GAL4 (Internal Marker) (AID 2282976; active means hit-call score of the fitted dose curve at least 0.9, where 1 is the maximum); conditions: HepG2 Attagene TRANS GAL4 internal marker reporter
Outline: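 RT-PCR/capillary electrophoresis readout of reporter mRNA. HepG2, transient MRTU transfection (GAL4-UAS reporters), 24 h compound exposure. Background-control endpoint, positive direction vs DMSO baseline.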

[13] = biological target: Estrogen-related receptor gamma (Homo sapiens) (UniProt P62508); experiment: ATG_ERRg_TRANS: Attagene TRANS-FACTORIAL HepG2 Assay for human Estrogen-Related Receptor gamma (ERRg) (AID 2282977; active means hit-call score of the fitted dose curve at least 0.9, where 1 is the maximum;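 further: hits increase reporter signal over DMSO so potencies reflect activators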); conditions: HepG2 Attagene TRANS reporter, ERRg transactivation
Chain of Estrogen-related receptor gamma (Homo sapiens) (P62508 whole entry, looked up, the tested form may be a part): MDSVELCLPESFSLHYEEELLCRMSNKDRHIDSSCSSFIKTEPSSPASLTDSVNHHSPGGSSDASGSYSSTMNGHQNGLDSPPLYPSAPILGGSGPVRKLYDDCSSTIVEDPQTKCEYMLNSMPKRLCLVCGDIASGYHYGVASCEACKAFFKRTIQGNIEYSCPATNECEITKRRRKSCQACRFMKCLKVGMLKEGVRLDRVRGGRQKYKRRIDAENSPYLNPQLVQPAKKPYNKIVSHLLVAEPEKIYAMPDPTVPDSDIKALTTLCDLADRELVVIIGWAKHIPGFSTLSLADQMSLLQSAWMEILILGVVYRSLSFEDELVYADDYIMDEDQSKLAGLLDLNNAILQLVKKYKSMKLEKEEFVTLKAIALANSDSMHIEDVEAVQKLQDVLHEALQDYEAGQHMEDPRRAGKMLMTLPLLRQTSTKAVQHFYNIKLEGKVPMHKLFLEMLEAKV
Outline: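 Readout: fluorescent reporter-mRNA fragments resolved by capillary electrophoresis after RT-PCR and HpaI cut. Cells: transiently transfected HepG2 carrying GAL4-UAS reporters driven by exogenous NR-Gal4 chimeras, dosed 24 h. Activity fitted upward relative to DMSO baseline.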

[14] = biological target: Hepatocyte nuclear factor 4-alpha (Homo sapiens) (UniProt P41235); experiment: ATG_HNF4a_TRANS: Attagene TRANS-FACTORIAL HepG2 Assay for human Hepatocyte Nuclear Factor 4 alpha (HNF4a) (AID 2282982; active means hit-call score of the fitted dose curve at least 0.9, where 1 is the maximum); conditions: HepG2 HNF4a transactivation reporter, mRNA readout
Chain of Hepatocyte nuclear factor 4-alpha (Homo sapiens) (P41235 whole entry, looked up): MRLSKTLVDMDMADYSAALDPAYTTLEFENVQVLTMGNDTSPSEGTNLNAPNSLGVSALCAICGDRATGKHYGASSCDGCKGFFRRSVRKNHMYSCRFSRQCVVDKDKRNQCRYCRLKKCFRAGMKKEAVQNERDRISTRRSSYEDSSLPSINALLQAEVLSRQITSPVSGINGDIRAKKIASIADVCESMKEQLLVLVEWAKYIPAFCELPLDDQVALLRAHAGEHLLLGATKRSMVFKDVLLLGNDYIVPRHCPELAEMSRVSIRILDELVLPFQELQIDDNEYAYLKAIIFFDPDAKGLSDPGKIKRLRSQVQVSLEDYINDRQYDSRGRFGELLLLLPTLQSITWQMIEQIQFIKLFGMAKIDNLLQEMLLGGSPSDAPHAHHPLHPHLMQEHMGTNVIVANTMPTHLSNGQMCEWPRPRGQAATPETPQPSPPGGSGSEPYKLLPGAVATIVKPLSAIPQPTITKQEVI
Outline: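 Transient MRTU transfection of HepG2, 24 h dosing. Readout: reporter mRNA via RT-PCR + capillary electrophoresis, fluorescence; activity fit upward relative to DMSO control.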

[15] = biological target: Nuclear receptor subfamily 4 group A member 2 (Homo sapiens) (UniProt P43354); experiment: ATG_NURR1_TRANS: Attagene TRANS-FACTORIAL HepG2 Assay for human Nuclear Receptor Related Protein 1 (NURR1) (AID 2282985; active means hit-call score of the fitted dose curve at least 0.9, where 1 is the maximum); conditions: HepG2 Attagene TRANS reporter, mRNA readout
Chain of Nuclear receptor subfamily 4 group A member 2 (Homo sapiens) (P43354 whole entry, looked up, the tested form may be a part): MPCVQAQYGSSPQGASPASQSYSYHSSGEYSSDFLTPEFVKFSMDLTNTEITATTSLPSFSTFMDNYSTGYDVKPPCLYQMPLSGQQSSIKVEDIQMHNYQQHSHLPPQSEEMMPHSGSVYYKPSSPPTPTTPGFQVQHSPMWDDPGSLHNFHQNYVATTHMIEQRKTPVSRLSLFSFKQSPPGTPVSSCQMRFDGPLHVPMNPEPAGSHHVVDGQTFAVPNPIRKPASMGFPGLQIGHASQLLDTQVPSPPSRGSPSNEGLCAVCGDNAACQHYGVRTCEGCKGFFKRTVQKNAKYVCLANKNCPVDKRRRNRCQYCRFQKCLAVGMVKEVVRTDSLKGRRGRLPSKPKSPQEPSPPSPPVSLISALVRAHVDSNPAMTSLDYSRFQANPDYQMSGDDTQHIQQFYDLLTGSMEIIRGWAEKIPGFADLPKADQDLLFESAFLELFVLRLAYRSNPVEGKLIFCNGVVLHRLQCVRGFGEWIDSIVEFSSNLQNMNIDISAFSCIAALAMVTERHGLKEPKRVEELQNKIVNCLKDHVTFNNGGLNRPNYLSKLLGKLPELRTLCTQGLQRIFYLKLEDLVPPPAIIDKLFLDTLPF
Outline: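 Read-out: reporter mRNA induction by RT-PCR plus capillary electrophoresis with fluorescence detection, after 24 h dosing of transfected HepG2 cells. Exogenous NR-Gal4 chimera activity drives GAL4-UAS reporter; activity fitted upward versus DMSO.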

[16] = ATG_M_32_TRANS: Attagene TRANS-FACTORIAL HepG2 Assay for M32 Transcription Factor (Internal Marker) (AID 2282984; active means hit-call score of the fitted dose curve at least 0.9, where 1 is the maximum;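 further: transcript level of a background control reporter unit measured by RT-PCR and capillary electrophoresis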); conditions: HepG2 Attagene TRANS M32 internal marker reporter
Outline: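 Read-out: fluorescent reporter cDNA fragments resolved by capillary electrophoresis after RT-PCR of total RNA. Transfected HepG2 cells were exposed to chemical for 24 h. Activity scored in the positive direction relative to DMSO.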

[17] = ATG_M_19_TRANS: Attagene TRANS-FACTORIAL HepG2 Assay for M19 Transcription Factor (Internal Marker) (AID 2282974; active means hit-call score of the fitted dose curve at least 0.9, where 1 is the maximum); conditions: HepG2 Attagene TRANS-FACTORIAL M19 internal marker reporter
Outline: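 After transfection of HepG2 with GAL4-UAS-driven reporter constructs, cells are dosed for 24 h. Total RNA is reverse-transcribed, reporter sequences PCR-amplified and labelled, then HpaI-digested and sized by capillary electrophoresis.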

## CCC(C)(C)c1cc(O)c(C(C)(C)CC)cc1O
[1]
  AC50: 27.4 µM (active)
[2]
  outcome: inactive
[3]
  AC50: 146 µM (active)
[4]
  AC50: 19.8 µM (active)
[5]
  AC50: 5.91 µM (active)
[6]
  outcome: inactive
[7]
  AC50: 3.06 µM (active)
[8]
  outcome: inactive
[9]
  outcome: inactive
[10]
  outcome: inactive
[11]
  AC50: 9.69 µM (active)

## ClCCOCCOCCCl
[1]
  outcome: inactive
[2]
  outcome: inactive
[3]
  outcome: inactive
[4]
  outcome: inactive
[5]
  outcome: inactive
[12]
  outcome: inactive
[13]
  outcome: inactive
[9]
  outcome: inactive
[14]
  outcome: inactive
[10]
  outcome: inactive
[15]
  outcome: inactive
[11]
  outcome: inactive

## CC(=O)c1ccc(O)cc1
[1]
  outcome: inactive
[2]
  outcome: inactive
[3]
  outcome: inactive
[4]
  outcome: inactive
[5]
  outcome: inactive
[6]
  outcome: inactive
[7]
  outcome: inactive
[8]
  outcome: inactive
[14]
  outcome: inactive
[10]
  outcome: inactive
[16]
  outcome: inactive
[11]
  outcome: inactive

## CC1(C)CC(=O)CC(C)(C)N1
[1]
  outcome: inactive
[2]
  outcome: inactive
[3]
  outcome: inactive
[4]
  outcome: inactive
[5]
  outcome: inactive
[12]
  outcome: inactive
[8]
  outcome: inactive
[9]
  outcome: inactive
[10]
  outcome: inactive
[15]
  outcome: inactive
[11]
  outcome: inactive

## O=S(=O)(O)c1cc(S(=O)(=O)O)c2c(N=Nc3ccccc3)c(O)ccc2c1
[1]
  outcome: inactive
[2]
  outcome: inactive
[3]
  outcome: inactive
[4]
  outcome: inactive
[5]
  outcome: inactive
[12]
  outcome: inactive
[6]
  outcome: inactive
[7]
  outcome: inactive
[8]
  outcome: inactive
[9]
  outcome: inactive
[10]
  outcome: inactive
[11]
  outcome: inactive

## O=S1(=O)CC=CC1
[1]
  outcome: inactive
[2]
  outcome: inactive
[3]
  outcome: inactive
[4]
  outcome: inactive
[5]
  outcome: inactive
[12]
  outcome: inactive
[8]
  outcome: inactive
[14]
  outcome: inactive
[11]
  outcome: inactive

## CCOC(=O)CC(C)C
[1]
  outcome: inactive
[2]
  outcome: inactive
[3]
  outcome: inactive
[4]
  outcome: inactive
[5]
  outcome: inactive
[12]
  outcome: inactive
[6]
  outcome: inactive
[9]
  outcome: inactive
[14]
  outcome: inactive
[10]
  outcome: inactive
[11]
  outcome: inactive

## CC/C=C\CCOC(=O)C(C)C
[1]
  outcome: inactive
[2]
  outcome: inactive
[3]
  outcome: inactive
[4]
  outcome: inactive
[5]
  outcome: inactive
[12]
  outcome: inactive
[6]
  outcome: inactive
[9]
  outcome: inactive
[14]
  outcome: inactive
[11]
  outcome: inactive

## Cc1ccncc1
[1]
  outcome: inactive
[2]
  outcome: inactive
[3]
  outcome: inactive
[4]
  outcome: inactive
[5]
  outcome: inactive
[17]
  outcome: inactive
[12]
  outcome: inactive
[10]
  outcome: inactive
[11]
  outcome: inactive

## OCC=Cc1ccccc1
[1]
  outcome: inactive
[2]
  outcome: inactive
[3]
  outcome: inactive
[4]
  outcome: inactive
[5]
  outcome: inactive
[8]
  outcome: inactive
[9]
  outcome: inactive
[14]
  outcome: inactive
[15]
  outcome: inactive
[11]
  outcome: inactive

## CCCCOCCOCCO
[1]
  outcome: inactive
[2]
  outcome: inactive
[3]
  outcome: inactive
[4]
  outcome: inactive
[5]
  outcome: inactive
[17]
  outcome: inactive
[6]
  outcome: inactive
[10]
  outcome: inactive
[16]
  outcome: inactive
[15]
  outcome: inactive
[11]
  outcome: inactive

## CCC(=O)OCC=Cc1ccccc1
[1]
  outcome: inactive
[2]
  outcome: inactive
[3]
  outcome: inactive
[4]
  outcome: inactive
[5]
  outcome: inactive
[12]
  outcome: inactive
[7]
  outcome: inactive
[9]
  outcome: inactive
[14]
  outcome: inactive
[10]
  outcome: inactive
[16]
  outcome: inactive
[11]
  outcome: inactive
